Bioassay records: PubChem BioAssay, several laboratories
Hits are enriched below; roughly 0.72% of the tested compounds scored in any of these assays.
Neddylation inh – inhibitors of cullin neddylation, primary screen, biochemical, TR-FRET, uHTS, NAE and Ubc12. AID 651699, 2012. NEDD8-conjugating enzyme Ubc12 (Homo sapiens) + NEDD8-activating enzyme E1 regulatory …. calls only at 25 µM. hit rate 0.58% among 360,000; in the data active = inhibition above about 36%
PKA-R1A act – activators of PKA-R1A holoenzyme, primary screen, biochemical, fluorescence polarization, Cy5-IP20, bovine R1A, mouse PKAc. cAMP-dependent protein kinase type I-alpha regulatory subunit (Bos taurus) + …. PKA-R1A dissociation; scaled: DMSO 0%, 113 µM cGMP 100%. activation, % at 11.4 µM. hit rate 0.083% among 340,000. AID 504707, 2011;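 active = percent activation above the mean of all tested compounds plus 3 SD, cut at about 19% in these data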;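 note: higher means more PKAc released from R1A so a rise in polarization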
PolyA inhibitor – polyadenylation inhibitors in yeast reporter cells, primary screen, luminescence, S. cerevisiae; S. cerevisiae SKY197-pL101 polyadenylation reporter, beta-gal luminescence; efflux-impaired pdr1/pdr3 knockout yeast; score 100 = 6 SD above DMSO; activity score, % at 12 µM; hit rate 0.02% among 300,000;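 active = lowest replicate activity score at least 50, where 100 means six control SD above control mean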;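 note: yeast exposed to compound for 9 h at 30 °C; higher score means more reporter readthrough which indicates perturbed polyadenylation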
PKA-R2B activ – activators of PKA-R2B holoenzyme, primary screen, biochemical, fluorescence polarization, Cy5-IP20, human; activation, % at 11.4 µM; PKA-R2B holoenzyme dissociation; R2B truncated from residue 108, S112A mutant; 0% DMSO only, 100% 113 µM cGMP; cAMP-dependent protein kinase catalytic subunit beta (Homo sapiens) + cAMP-dependent …; hit rate 0.079% among 340,000;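 active = activation above a cutoff set at the mean over all compounds plus 3 SD, cut at about 18% in these data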;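 note: higher means more holoenzyme dissociation and a rise in polarization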
Target sequence (P31323 whole entry, looked up, other chains not shown, the tested form may be a part): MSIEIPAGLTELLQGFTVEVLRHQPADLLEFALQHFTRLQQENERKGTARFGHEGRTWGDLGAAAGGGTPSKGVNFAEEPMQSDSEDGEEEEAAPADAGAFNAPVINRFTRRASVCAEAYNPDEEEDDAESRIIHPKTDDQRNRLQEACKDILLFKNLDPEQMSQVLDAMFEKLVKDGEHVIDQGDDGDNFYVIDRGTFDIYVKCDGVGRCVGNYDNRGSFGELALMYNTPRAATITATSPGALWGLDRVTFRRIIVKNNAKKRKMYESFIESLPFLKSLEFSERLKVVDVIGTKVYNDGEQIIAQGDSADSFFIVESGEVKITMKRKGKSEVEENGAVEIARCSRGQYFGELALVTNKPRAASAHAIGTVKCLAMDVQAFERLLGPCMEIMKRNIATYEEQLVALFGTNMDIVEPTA
Neddyl conf – blockade of NEDD8 conjugation to cullin – biochemical, TR-FRET, single concentration, confirmation; shares compounds with Neddylation inh; TR-FRET cullin neddylation biochemical assay; calls only at 25 µM; AID 652217, 2013; hit rate 13% among 1,800; in the data active = inhibition above about 40%;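 note: neddylation substrate is the cullin 1 ring ligase complex with SKP2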
Calls only; n = inactive; u = inconclusive; x = no result shown; + = active, no number; ! = repeats disagree.

SMILES | Neddylation inh | PKA-R1A act | PolyA inhibitor | PKA-R2B activ | Neddyl conf
COc1ccc(NC(=O)C(c2ccncc2)n2c(=O)c(-c3ccccc3)nc3ccccc32)cc1 (stereo not given) | + | x | x | x | n
S=C(Nc1ccc2nsnc2c1)N1CCCCCC1 | + | n | n | n | n
Cc1ccc(C(=O)Nc2cccc(C(F)(F)F)c2)cc1Nc1ncnc2nc[nH]c12 | n | n | n | n | x
c1ccc(-c2nnc(-c3ccco3)o2)cc1 | + | n | n | n | x
N#C/C(=C\c1c(Cl)cccc1Cl)c1nc2ccccc2[nH]1 | + | n | n | n | +
COc1ccc(C(=O)COC(=O)CCN2C(=O)C3C4C=CC(C5CC45)C3C2=O)cc1 (stereo not given) | n | n | n | n | x
COc1ccc(-c2ccc3c(N)c(C(=O)c4ccc(OC)c(OC)c4)sc3n2)cc1 | n | n | n | n | x
CCCn1c(C(C)Nc2nc(C)cs2)nc2cc(Cl)c(Cl)cc21 (stereo not given) | n | n | n | n | x
COC(=O)c1c(C(=O)OC)c2cc(C(=O)c3ccccc3)ccn2c1Cl | + | n | n | n | n
COCc1cc(C)nc2sc(C(=O)Nc3ccc(OC)cc3)c(N)c12 | + | n | n | n | +
O=C1OCc2nc3cc4c(cc3c(-c3ccc(F)cc3)c21)OCO4 | + | n | n | n | n
CN(CCO)c1ccc(-c2n[nH]c(=O)c3ccccc23)cc1[N+](=O)[O-] | n | n | n | n | x
CN1C=CC2=C(C#N)C(N)C(C#N)(C#N)C(c3ccccc3)C2C1 (stereo not given) | + | n | n | n | n
CSc1ccc(/C=C/C(=O)OCC(=O)NCC2CCCO2)cc1 (stereo not given) | + | n | x | n | x
CC1CCc2c(sc(N)c2C(N)=O)C1 (stereo not given) | + | n | n | n | n
Nc1nc(N)nc(-c2ccc(Cl)cc2)n1 | n | n | n | n | x
COc1ccc(-c2cc(C(=O)N/N=C(\C)c3cccnc3)c3cc(C)ccc3n2)cc1OC | n | n | n | n | x
COc1ccc(C(O)c2ncc(-c3cccc(OCc4ccccc4)c3)[nH]2)cc1F (stereo not given) | n | x | x | x | x
Cc1sc2nc(-c3cccnc3)[nH]c(=O)c2c1-c1ccccc1 | + | n | n | n | n
Cc1cc(SCC(=O)Nc2ccc(O)cc2)n2ncc(-c3ccccc3)c2n1 | + | n | u | n | n
CCOc1cc(/C=N/NC(=O)c2cc3c(ccc4ccccc43)o2)ccc1O | x | n | x | n | x
Cc1ccc(NC(=S)N2CCC(c3ccccc3)C2)c(Cl)c1 (stereo not given) | n | n | n | n | x
CC(C)CCN1C(=O)c2cccc3c(N)ccc(c23)C1=O | n | n | n | n | x
O=C(Nc1ccc2nsnc2c1)N1CCCCC1 | + | n | n | n | n
CCOc1cc(NC(=O)C2CC2)c(OCC)cc1NC(=O)c1cc(OC)c(OC)c(OC)c1 | x | n | n | n | x
SMILES | Neddylation inh | PKA-R1A act | PolyA inhibitor | PKA-R2B activ | Neddyl conf
CCOC(=O)c1[nH]c2ccccc2c1NC(=S)Nc1cccc(C)c1 | n | n | u | n | x
O=C(COC(=O)C1CCC1)NCc1ccccc1 | n | n | n | n | x
Cc1cc(=O)oc2cc(OCC(=O)N3CCOCC3)c(Cl)cc12 | x | n | x | n | x
Cc1ccc(NS(=O)(=O)c2cccc(C(=O)N/N=C/c3c(C)nn(-c4ccccc4)c3N3CCCC3)c2)c(C)c1 | x | n | n | n | x
Cc1ccn2cc(C(=O)Nc3nnc(C)s3)nc2c1 | + | n | n | n | n
O=C(c1cc2nc(-c3ccccc3)cc(C(F)(F)F)n2n1)N1CCCC1 | + | n | x | n | n
COc1ccc(CN(CC(=O)NCCc2ccccc2)C(=O)CCC(=O)Nc2cc(C)ccn2)cc1 | n | n | n | n | x
N#Cc1ccsc1NC(=O)CCN1CCN(C(c2ccccc2)c2ccccc2)CC1 | n | n | n | n | x
Clc1ccc(-c2nc(N3CCOCC3)nc3ccccc23)cc1 | + | n | n | n | x
CCc1ccc([C@@H]2CC(=O)[C@@H]3CN(S(=O)(=O)c4ccc(Cl)cc4)[C@H](c4ccc(C)cc4)C[C@@H]3N2S(=O)(=O)c2ccc(C)cc2)cc1 | n | x | x | x | x
COCC(=O)N(C)[C@H]1C[C@H]2c3[nH]c4ccccc4c3CCN2C(=O)[C@H]1[C@H](C)O | x | n | x | n | x
CCC1CCCCN1CCCNC(=O)c1c(O)nc2cc(C)ccn2c1=O (stereo not given) | n | n | n | n | x
COc1cc(/C=C/c2nnc3c4ccccc4ncn23)cc(OC)c1OC | + | n | n | n | n
Clc1ccc(-c2cn3ccccc3n2)cc1 | + | n | n | n | n
Cc1cccn2c(=O)c(C(=O)NC3CCCCC3C)c(O)nc12 (stereo not given) | n | n | n | n | x
NC(=O)C1CCN(C(=O)c2ccc3ncsc3c2)CC1 | n | n | x | n | x
COc1ccc(OC)c(-c2cc(C(=O)N/N=C/c3ccc(F)cc3)c3ccccc3n2)c1 | + | x | n | x | x
CCCCCCCC(=O)N/N=C(\C)c1ccc(O)cc1O | + | n | n | n | n
Cc1ccn(CC(=O)N2CCCC(N3CCN(c4cccc(Cl)c4)CC3)C2)n1 (stereo not given) | n | n | n | n | x
CC1(C)CC(NC(=O)c2ccc(F)cc2)CC(C)(C)N1 | n | n | x | n | x
COC(=O)c1ccccc1N/C=C1\CCc2c(c(C)nn2-c2ccccn2)C1=O | + | n | n | n | n
COc1ccc(-c2ccc3c(N)c(C(=O)NC(C)C)sc3n2)cc1OC | + | x | n | x | x
Cn1c(=O)c2nc(Cl)c(-c3ccccc3)nc2n(C)c1=O | n | n | n | n | x
Cc1cccc(S(=O)(=O)NC(=O)C2(C)CCN2C(=O)c2ccccc2CCc2ccccc2)c1 (stereo not given) | n | x | x | x | x
CCN(CC)S(=O)(=O)c1cccc(-c2nn(-c3ccccc3)cc2/C=C(\C#N)C(=O)NCc2ccco2)c1 | + | n | n | n | n
SMILES | Neddylation inh | PKA-R1A act | PolyA inhibitor | PKA-R2B activ | Neddyl conf
COC(=O)c1ccc(COc2ccc(C)c(C)c2)o1 | n | n | n | n | x
C=CCN1C(=O)C(CC(=O)O)S/C1=N/N=C/c1ccc(N(CC)CC)cc1 (stereo not given) | + | n | x | n | +
CCOC(=O)C1=NN(C(=O)COc2ccccc2)C(O)(c2ccc(Br)cc2)C1 (stereo not given) | n | n | n | n | x
CCOC(=O)c1cc(NC(=O)c2cccs2)ccc1N1CCOCC1 | n | n | n | n | x
CCOc1ccc(-c2cc(C(=O)N/N=C/c3cccnc3)c3ccccc3n2)cc1 | + | n | n | n | x
COC(=O)c1cc(COc2ccc3ccc(=O)oc3c2)c(C)o1 | + | n | n | n | +
O=C(CSc1nccc(=O)[nH]1)Nc1ccc(N2CCOCC2)cc1 | n | n | n | n | x
